Experimental data as given in PubChem BioAssay (EPA / NIEHS).
Activity calls are given as the source filed them. Rule for the calls: active = hit-call score of the fitted dose curve at least 0.9, where 1 is the maximum; inactive = score below 0.9.

Assay: ATG_NF_kB_CIS: Attagene CIS-FACTORIAL HepG2 Assay for human Nuclear Factor Kappa B (NF-kB) (AID 2282991)
Details: HepG2 Attagene cis-factorial NF-kB reporter mRNA; actives raise or lower the signal
Protocol: ATG_CIS is a cell-based, multiplexed-readout assay that uses HepG2, a human liver cell line, with measurements taken at 24 hours after chemical dosing in a 24-well plate.ATG_NF_kB_CIS is one of 52 assay component(s) measured or calculated from the ATG_CIS assay. It is designed to make measurements of mRNA induction, a form of inducible reporter, as detected with fluorescence intensity signals by Reverse transcription polymerase chain reaction (RT-PCR) and Capillary electrophoresis technology.Data from the assay component ATG_NF_kB_CIS was analyzed into 1 assay endpoint. This assay endpoint, ATG_NF_kB_CIS, was analyzed with bidirectional fitting relative to DMSO as the negative control and baseline of activity. Using a type of inducible reporter, measures of mRNA for gain or loss-of-signal activity can be used to understand the reporter gene at the transcription factor-level as they relate to the gene NFKB1. Furthermore, this assay endpoint can be referred to as a primary readout, because this assay has produced multiple assay endpoints where this one serves a reporter gene function. To generalize the intended target to other relatable targets, this assay endpoint is annotated to the dna binding intended target family, where the subfamily is NF-kappa B.
Human liver HepG2 cells are transiently transfected with multiple reporter transcription units (MRTUs) in 6-well plates using FuGene 6 reagent (Roche; 3 ml FuGene/1 mg DNA). The MRTU constructs are regulated by a cis-regulating element (promoter). […] A major difference between the CIS and TRANS system is that in CIS activities of endogenous TFs are measured, whereas the TRANS assay evaluates changes in activities of exogenous, chimeric NR-Gal4 proteins. […] At the end of 24 hour incubation, total RNA was isolated using TriZol reagent (Invitrogen). The isolated RNA is then reverse-transcribed using oligo(dT) primer and Mo-MLV reverse transcriptase (Invitrogen) with DNAse I (Ambion) treatment for 30 min. The one-tenth of the produced cDNA was amplified by PCR using Taq DNA polymerase (Invitrogen) and two reporter sequence-specific primers. The PCR products were fluorescently labeled by primer extension with 6-arboxyfluorescein (6-FAM) 5'-labeled reporter sequence-specific primer (2 min at 95 C, 20 s at 68 C and 10 min at 72 C) and these products were digested with 5U of HpaI (New England Biolabs) for 2h at 37 C. The fragments were purified using Qiaquick PCR columns (Qiagen), analyzed on an ABI 3130xL genetic analyzer (Applied Biosystems) with peak positions identified by using a set of X-rhodamine (ROX)-labeled MapMarker1000 molecular weight standards (BioVentures). The raw capillary electrophoresis data was processed using Attagraph software (Attagene).

Q: Which outcome does the source give for CN=C=S here?
A: inactive

Q: For CCC(C)n1c(=O)[nH]c(C)c(Br)c1=O (stereo not given), which outcome is on record?
A: inactive

Q: For CCOP(=S)(OCC)Oc1nc(Cl)n(C(C)C)n1, which outcome is on record?
A: inactive

Q: For Nc1c(Cl)c(F)nc(OCC(=O)O)c1Cl, which outcome is on record?
A: inactive

Q: With CCOP(=O)(OCC)Oc1nc(Cl)c(Cl)cc1Cl as the molecule, how does the outcome read?
A: inactive

Q: With Cc1c(COC(=O)[C@@H]2[C@H](/C=C(\Cl)C(F)(F)F)C2(C)C)cccc1-c1ccccc1 as the molecule, how does the outcome read?
A: inactive

Q: With CC1(C)CON(Cc2ccccc2Cl)C1=O as the molecule, how does the outcome read?
A: inactive

Q: Which outcome does the source give for CC(C)(C)C(=O)C(Oc1ccc(Cl)cc1)n1cncn1 (stereo not given) here?
A: inactive

Q: For O=C1C2CC=CCC2C(=O)N1SC(Cl)(Cl)Cl (stereo not given), which outcome is on record?
A: inactive

Q: With CCCN(CC)CC1COC2(CCC(C(C)(C)C)CC2)O1 (stereo not given) as the molecule, how does the outcome read?
A: inactive

Q: Which outcome does the source give for N#CN=C1SCCN1Cc1ccc(Cl)nc1 here?
A: inactive

Q: Which outcome does the source give for COc1ccc(-c2ccccc2)cc1NNC(=O)OC(C)C here?
A: inactive

Q: With CC(C)N1C(=O)N(c2ccccc2)CSC1=NC(C)(C)C as the molecule, how does the outcome read?
A: inactive

Q: Which outcome does the source give for COc1cc(OC)nc(NC(=O)NS(=O)(=O)c2ncccc2OCC(F)(F)F)n1 here?
A: inactive

Q: With COC(=O)c1c(C(F)F)nc(C(F)(F)F)c(C2=NCCS2)c1CC(C)C as the molecule, how does the outcome read?
A: inactive

Q: For C=C(C)CN(CC)c1c([N+](=O)[O-])cc(C(F)(F)F)cc1[N+](=O)[O-], which outcome is on record?
A: inactive

Q: For Nc1cnn(-c2ccccc2)c(=O)c1Cl, which outcome is on record?
A: inactive

Q: With CC(C)=CC1C(C(=O)OCc2coc(Cc3ccccc3)c2)C1(C)C (stereo not given) as the molecule, how does the outcome read?
A: inactive

Q: Which outcome does the source give for CC1(C)C(C=C(Cl)Cl)C1C(=O)OC(C#N)c1cccc(Oc2ccccc2)c1 (stereo not given) here?
A: inactive

Q: With COc1cc(Cl)c(OC)cc1Cl as the molecule, how does the outcome read?
A: inactive

Q: With CCCCC(O)(Cn1cncn1)c1ccc(Cl)cc1Cl (stereo not given) as the molecule, how does the outcome read?
A: inactive

Q: Which outcome does the source give for CCCC(=NOCC)C1=C(O)CC(CC(C)SCC)CC1=O (stereo not given) here?
A: inactive

Q: Which outcome does the source give for CCCCOCN(C(=O)CCl)c1c(CC)cccc1CC here?
A: inactive

Q: Which outcome does the source give for CC(C)Oc1cccc(NC(=O)c2ccccc2C(F)(F)F)c1 here?
A: inactive

Q: For CC(C)N1C(=O)c2ccccc2NS1(=O)=O, which outcome is on record?
A: inactive

Q: Which outcome does the source give for CCOc1nc(F)cc2nc(S(=O)(=O)Nc3c(Cl)cccc3Cl)nn12 here?
A: inactive

Q: For O=P(O)(O)CCCl, which outcome is on record?
A: inactive

Q: For CCN(CC)c1nc(C)cc(OP(=S)(OC)OC)n1, which outcome is on record?
A: inactive

Q: With CO/N=C(/C1=NOCCO1)c1ccccc1Oc1ncnc(Oc2ccccc2Cl)c1F as the molecule, how does the outcome read?
A: inactive

Q: For COC(=O)NC(=S)Nc1ccccc1NC(=S)NC(=O)OC, which outcome is on record?
A: inactive

Q: For Clc1nc(Cl)nc(Nc2ccccc2Cl)n1, which outcome is on record?
A: inactive

Q: With CS(=O)(=O)c1ccc(C(=O)C2C(=O)CCCC2=O)c([N+](=O)[O-])c1 as the molecule, how does the outcome read?
A: inactive

Q: With COP(=O)(OC)O/C(C)=C/C(=O)N(C)C as the molecule, how does the outcome read?
A: inactive

Q: Which outcome does the source give for CCOc1cc(C(C)(C)C)ccc1C1COC(c2c(F)cccc2F)=N1 (stereo not given) here?
A: inactive

Q: With N#Cc1c[nH]cc1-c1cccc2c1OC(F)(F)O2 as the molecule, how does the outcome read?
A: inactive

Q: With Nc1c(Cl)c(Cl)nc(C(=O)O)c1Cl as the molecule, how does the outcome read?
A: inactive

Q: For CNC(=O)N(C)c1nnc(C(C)(C)C)s1, which outcome is on record?
A: inactive

Q: For CS(=O)(=O)c1cc(C(F)(F)F)ccc1C(=O)c1cnoc1C1CC1, which outcome is on record?
A: inactive

Q: Which outcome does the source give for COCC(C)N(C(=O)CCl)c1c(C)csc1C (stereo not given) here?
A: inactive

Q: Which outcome does the source give for CCOc1nc(C(Cl)(Cl)Cl)ns1 here?
A: inactive
